The text below walks through data of PubChem BioAssay.

Unmarked numbers belong to inactive results.

The test can be described thus: plasmodial surface anion channel blockers, osmotic lysis – cell-based, P. falciparum Indochina, OD700, 18 h, primary screen (AID 1157). Particulars: P. falciparum Indochina infected erythrocytes, osmotic lysis OD700, 18 h; higher = more signal, called active from +8 up or from −8 down.
With `O=C(CS)NCCCCCNC(=O)[C@@H]1C[C@@H]2C(=O)NCC(=O)N2[C@@H]1c1cccc(OCCO)c1`, the z-score was -1.85. Take `O=C(CS)NCCCCCNC(=O)[C@H]1C[C@H]2C(=O)NCC(=O)N2[C@H]1c1cccc(OCCO)c1`: the z-score was -2.1. The result for `CN(C)CCCCNC(=O)[C@@H]1C[C@@H]2C(=O)N[C@@H](CCCCN)C(=O)N2[C@@H]1c1ccc(O)cc1` reads 1.16; that for `COc1ccc(CCNC(=O)[C@@]2(C)c3ccccc3C(=O)N(c3ccc(C)cn3)[C@H]2c2ccc(CO)cc2)cc1`, 0.156. Turning to `O=C(NCCN1CCOCC1)[C@@H]1c2ccccc2C(=O)N(Cc2cc(C(F)(F)F)cc(C(F)(F)F)c2)[C@H]1c1ccc(CO)cc1`, the z-score is 0.526. The result for `O=C(NCc1ccccc1)[C@@H]1c2ccccc2C(=O)N(C2Cc3ccccc3C2)[C@H]1c1ccc(CO)cc1` reads 0.353. Take `COCCOC(=O)N1C(=O)[C@@]2(c3cc(C#CC4(O)CCCCCC4)ccc31)[C@H](C(=O)Nc1nc3ccccc3s1)[C@H]1C(=O)O[C@H](c3ccccc3)[C@H](c3ccccc3)N1[C@@H]2c1ccccc1OCCO`: the z-score is 0.948. In the case of `CC1CC/C=C\[C@H]2OC34C=CCN(c5ccc6ccccc6c5)C(=O)[C@H]3N(CCO)C(=O)[C@@H]4C2C(=O)O1` (some centres undefined), the z-score is 0.357. The result for `O=C1O[C@@H](c2ccccc2)[C@@H](c2ccccc2)N2[C@@H](c3ccc(OCCO)cc3)[C@]3(C(=O)Nc4ccc(C#CCCO)cc43)[C@@H](C(=O)NC[C@H](O)c3ccccc3)[C@H]12` reads 0.688.
